These results are taken from PubChem BioAssay (Tox21).

Structures are written as SMILES. Results filed as inconclusive are left out. Where a call stands in place of a potency, no number is given. A number with no mark means an inactive call. The source made the active and inactive calls. Calls come from the whole dose curve.
Potency is the fitted concentration of half-maximal effect.

The assay is described as follows: Nuclear factor erythroid 2-related factor 2/antioxidant responsive element (Nrf2/ARE) small molecule agonists: luciferase reporter gene qHTS assay in human keratinocytes (AID 1919969). Note: nearly all actives have a fitted effect of over 35% in size. The conditions noted are these: KeratinoSens HaCaT ARE-luciferase, luminescence, 24 h; series mostly up to 92.4 µM. Background: In a reporter assay the amount or activity of a reporter protein is the signal.
As to `N=C(N)c1ccc(OCCCOc2ccc(C(=N)N)cc2)cc1`, the Potency result is “inactive”.

`COCCCCCCCCOCCC[Si](C)(O[Si](C)(C)C)O[Si](C)(C)C`: the Potency entry is “inactive”.

Take `CCOC(=N)CC(=O)OCC`: the Potency result is “inactive”.

With `Oc1ccc2c(c1)CCC2`, the Potency result was “inactive”.

With `CC(C)(C)c1nnc(NS(=O)(=O)c2ccccc2)s1`, the Potency entry was “inactive”.

With `CCCCc1nc2cccnc2n1Cc1ccc(-c2ccccc2-c2nnn[nH]2)cc1`, the Potency result was “inactive”.

Regarding `O=C(O)Cc1csc(-c2ccc(Cl)cc2)n1`, the Potency result is “inactive”.

Take `CCOC(=O)Nc1ccc(NCc2ccc(F)cc2)nc1N`: the Potency entry was “inactive”.

`CC(Cl)C(Cl)Cl` (centres undefined): the Potency result was “inactive”.

For the compound `O=C(O)C[C@H](O)C[C@H](O)/C=C/c1c(C2CC2)nc2ccccc2c1-c1ccc(F)cc1`, the activity, positive = activation is -21.1% [at 19 µM].

Regarding `CC(=O)Nc1cccc(C)c1`, the Potency result is “inactive”.

On to `CCCCCCc1ccc(N)cc1`, for which the Potency is 27.3 µM (active).

With `O=C=Nc1cccc(C(F)(F)F)c1`, the Potency result is “inactive”.

With `Cc1cc(SC2=C(O)C[C@@](CCc3ccc(N)cc3)(C(C)C)OC2=O)c(C(C)(C)C)cc1CO`, the Potency entry is “inactive”.

In the case of `CCCCC(CC)CN1C(=O)C2C3C=CC(C3)C2C1=O` (centres undefined), the Potency is 54.5 µM (active).

Regarding `NCCS`, the Potency entry is “inactive”.

Take `O=S1(=O)CC(Cl)(Cl)C(Cl)(Cl)C1`: the Potency is 2.43 µM (active).

On to `CN1CCN(C2Cc3ccccc3Sc3ccc(Cl)cc32)CC1` (centres undefined), for which the Potency result was “inactive”.

Turning to `CCOC(=O)C1=NN(c2ccc(Cl)cc2Cl)C(C)(C(=O)OCC)C1` (centres undefined), the Potency result is “inactive”.
